# ELG1 repair inh: blocks ELG1-dependent DNA repair in HEK293T cells; actives 2.3% (n = 330,000); Potency, µM (series often up to 46.1 µM), usual class: inhibitors; HEK293T ELG1-luciferase reporter, luminescence, 16 h; DNA damage induced by 5-fluorouridine; AID 504467; note: nearly all actives have a fitted effect of over 55% in size
#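 Luminescence from the luciferase reporter, measured 30 min after ONE-Glo reagent at room temperature, was the read-out. Beforehand, 2,000 cells per well were exposed for 16 hr at 37 °C to 5-fluorouridine together with compound or vehicle.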
# HT1080 IDH1KD tx: kills HT-1080 cells with IDH1 knockdown | HT-1080 IDH1 knockdown viability, ATP luminescence, 48 h | Potency, µM (doses to about 46.1 µM), most hits filed as cytotoxic | actives 2% (n = 360,000) | AID 686971
#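 Knockdown cells (IDH1KD HT-1080) received compounds 2 h after plating at 750 cells/well and were kept 48 h at 37 °C in 5% FBS RPMI. A CellTiter-Glo luminescence read gave % activity for curve fitting.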
# TDP1 cell CPT: DT40-hTDP1 cell growth loss with CPT; actives 12% (n = 420,000); chicken DT40 Tdp1-/-;hTDP1 cells + 20 nM CPT, ATP luminescence, 48 h; Potency, µM (highest dose often 46.2 µM), hits mostly inhibitors; note: nearly all actives have a fitted effect of over 55% in size
#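 Chicken DT40 Tdp1-/- cells complemented with human TDP1, 400 cells/well, exposed to compounds plus 20 nM camptothecin for at least 48 h at 37 C; viability read as ATP content by CellTiter-Glo luminescence.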
# DT40 TDP1 no CPT: qHTS for Inhibitors of human tyrosyl-DNA phosphodiesterase 1 (TDP1): qHTS in cells in absence of CPT | DT40 Tdp1-/- hTDP1 cells, no CPT, ATP luminescence, 48 h | Potency, µM (series often up to 46.2 µM), usual class: inhibitors | actives 15% (n = 420,000); note: nearly all actives have a fitted effect of over 55% in size
#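 Chicken DT40 Tdp1-/- cells complemented with human TDP1, screened without camptothecin (DMSO vehicle only), 400 cells/well. Compounds pin-transferred, cells incubated at 37 °C for at least 48 hr. Growth read as ATP-dependent luminescence (CellTiter-Glo, 30 min at RT).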
# HT1080NT lethal: kills 2HG-producing HT-1080-NT fibrosarcoma cells; HT-1080-NT fibrosarcoma viability, CellTiter-Glo ATP luminescence, 48 h; Potency, µM (highest dose often 46.1 µM), most hits filed as cytotoxic; actives 1.6% (n = 360,000);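 note: NT is the 2HG producing partner of a matched IDH1 knockdown line; nearly all actives have a fitted effect of over 55% in size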
#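 Toxicity toward the 2HG-producing NT line was scored as %Activity, normalised to DMSO and no-cell wells, from CellTiter-Glo luminescence after 48 hours' treatment.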
# IL1B secr inh: inflammasome signaling inhibition, IL-1 beta readout; activity change, % at 57.5 µM; AID 743279; actives 4.7% (n = 360,000); THP-1 LPS/ATP IL-1B secretion, AlphaLISA, 16 h; active compounds read low; in the data active = activity change below about -50%; inconclusive = mostly about -30% to -49%
#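 Secreted IL-1B measured by AlphaLISA bead assay after 16 h compound exposure of THP-1 cells; compounds (final up to 57.5 uM) added 1 h before LPS (250 ng/mL) and ATP (1.25 mM) stimulation; lower signal means less secretion.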
# Hits are given with their value; n = inactive; u = inconclusive; x = no result shown; [ ] = dose if it differs, or a comment. Only some compounds are listed: those with a hit (about 19% of all), similar ones and a draw of the others. Unless noted, calls come from the whole dose curve; as a rule, active = well fitted curve in the direction sought with a large enough effect; inconclusive = small, poorly fitted or top-dose-only effect, or another doubt; inactive = no such curve, though single readings can be large; an effect the other way counts as inactive or inconclusive.
SMILES,ELG1 repair inh,HT1080 IDH1KD tx,TDP1 cell CPT,DT40 TDP1 no CPT,HT1080NT lethal,IL1B secr inh
COc1ccc(-c2nc(-c3ccc(NC(=O)c4ccc(Br)o4)cc3)no2)cc1OC,u,u,18µM,6.5µM,u,n
CSc1ccc(S(=O)(=O)N2CCC(C(=O)N3CCc4ccccc4C3)CC2)cc1,n,n,u,u,n,-64
CC(=O)Nc1ccc(N=Nc2c(C)[nH]n(C(N)=S)c2=O)cc1,u,n,n,n,n,n
Cc1ccc(Nc2nc(CSc3nnnn3C)cs2)cc1,u,n,n,u,n,n
Cc1ccc(NC(=O)C(=O)NCc2ccc(Cl)cc2)cc1,x,x,n,n,x,x
O=C(NCCN1CCOCC1)NC1(C(F)(F)F)Oc2ccc(Cl)cc2O1 (stereo not given),n,n,u,13µM,n,n
Oc1[nH]c2ccccc2c1N=NC(=S)N1CCOCC1,u,u,1.6µM,1.5µM,u,n
CN(C)CCNc1ncnc2c1sc1nc(-c3ccccc3)c3c(c12)CCCC3,u,18µM,u,23µM,10µM,-76
Cn1c(=O)nc2n(-c3ccc(Cl)c(Cl)c3)c3cc(Cl)ccc3cc-2c1=O,x,x,n,n,x,x
Cc1cc(C)cc(NS(=O)(=O)c2ccc3c(c2)c(=O)n(C)c(=O)n3C)c1,u,3.2µM,1.8µM,2.1µM,6.3µM,-67
O=C1CC(N2CCSCC2)C(=O)N1c1cccc(Cl)c1 (stereo not given),n,n,n,n,n,n
CCn1c(SCC(=O)N2CCC(C)CC2)nnc1-c1ccccc1O,x,x,n,n,x,x
CN1C(=O)c2ccccc2Sc2ccc(NC(=O)NCc3ccccc3Br)cc21,x,x,16µM,21µM,x,x
CC(C)(C)NC(=O)NC(=O)C[n+]1ccc(Cc2ccc([N+](=O)[O-])cc2)cc1,n,n,4.1µM,2.1µM,n,u
COc1ccc(N(CC(=O)Nc2ccc(C)c(C)c2)C2=NC3CS(=O)(=O)CC3S2)cc1 (stereo not given),n,n,n,n,n,n
COc1cccc(N2CC(NC(=O)c3cc4ccccc4o3)CC2=O)c1 (stereo not given),x,x,n,n,x,x
Cc1[nH]c(C)c(S(=O)(=O)N2CCCCC2)c1C(=O)N1CCCCC1,n,n,n,n,n,n
O=Cc1cccc(OCc2cccc3ccccc23)c1,u,u,4.1µM,2.6µM,u,u
COC(=O)c1ccc(NC(=O)Cc2ccc(F)cc2)cc1,n,n,u,u,n,n
COc1ccc(C2N=C(N)Nc3nc4ccccc4n32)cc1 (stereo not given),x,x,n,n,x,x
CCN(CC(=O)Nc1ccc(NC(C)=O)cc1)C(=O)C1COc2ccccc2O1 (stereo not given),n,n,n,n,n,n
Cc1cccc(N2CCN(CC(O)COc3ccccc3Cl)CC2)c1 (stereo not given),n,n,u,16µM,n,n
CCCOC(=O)c1ccc(NC(=O)c2cc(=O)[nH]c3ccccc23)cc1,n,n,n,n,n,n
Cc1cnc(CNc2cc(-c3ccoc3)ncn2)cn1,x,x,n,n,x,x
CCOc1cc(/C=C2\C(=O)N(Cc3ccco3)C(C)=C2C(=O)OC)ccc1O,n,n,u,u,u,-104.6
O=C(NC(=S)Nc1nc(-c2ccccc2)cs1)c1cccs1,u,n,n,n,n,n
CCN(CC)S(=O)(=O)c1cc(C(=O)NC2CCCCC2)ccc1C,u,n,u,u,n,n
CCOC(=O)c1c(CC(C)C)csc1NC(=O)CCl,n,n,13µM,10.3µM,n,n
CCOc1ccc(NC(=O)Cn2nnc(C(=O)Nc3ccc(OCC)cc3)c2N)cc1,x,x,n,n,x,x
